Results from PubChem BioAssay (NCATS).
Several values for one entry are separate records, joined by “and”; a condition that tells them apart may be missing. Equal values may be shown once. Inconclusive results are not listed. Entries that show only a call come without a potency. Activity calls are given as the source filed them. Calls follow the shape of the dose curve; as a rule, active = well fitted curve in the direction sought with a large enough effect; inconclusive = small, poorly fitted or top-dose-only effect, or another doubt; inactive = no such curve, though single readings can be large; an effect the other way counts as inactive or inconclusive.

Target: Cytochrome P450 3A7 (Homo sapiens) (UniProt P24462)
Sequence (P24462 whole entry, looked up): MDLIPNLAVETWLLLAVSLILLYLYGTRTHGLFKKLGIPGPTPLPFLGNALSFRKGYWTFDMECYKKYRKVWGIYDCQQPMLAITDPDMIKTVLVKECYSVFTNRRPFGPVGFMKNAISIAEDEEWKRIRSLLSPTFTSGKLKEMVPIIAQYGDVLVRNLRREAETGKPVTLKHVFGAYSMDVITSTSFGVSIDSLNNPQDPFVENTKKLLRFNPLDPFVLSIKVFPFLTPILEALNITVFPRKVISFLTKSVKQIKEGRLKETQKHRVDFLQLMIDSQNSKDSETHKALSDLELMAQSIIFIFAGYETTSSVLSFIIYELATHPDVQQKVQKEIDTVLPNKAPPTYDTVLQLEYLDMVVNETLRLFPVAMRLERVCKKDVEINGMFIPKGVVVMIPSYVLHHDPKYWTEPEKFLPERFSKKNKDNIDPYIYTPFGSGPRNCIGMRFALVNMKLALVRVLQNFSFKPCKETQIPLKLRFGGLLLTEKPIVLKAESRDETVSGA
Test: Cytochrome P450 family 3 subfamily A member 7 (CYP3A7) small molecule antagonists: luciferase biochemical qHTS assay (AID 1963596)
Conditions: P450-Glo CYP3A7 enzyme luminescence, 1 h; series mostly up to 57.4 µM
Method in brief: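 Biochemical CYP3A7 activity measured with P450-Glo system: luciferin formed from proluciferin substrate in NADPH-driven reaction (1 h, room temperature) after 10 min compound preincubation. Signal in relative luminescence units.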
Also: nearly all actives have a fitted effect of over 40% in size.
Potency is read from the fitted curve at half-maximal effect.

SMILES | Potency
N#Cc1cc(F)cc(-c2nc(-c3ccccn3)no2)c1 | inactive
CCCCOC(=O)NC(=O)C1c2ccccc2Oc2ccccc21 | inactive
CCC(C)(C)C1CCc2c(sc(NC(=O)c3ccc(Br)cc3)c2C#N)C1 (stereo not given) | inactive
CC1(C)Oc2ncnc(N)c2N=C1c1ccc(C2CCC(CC(=O)O)CC2)cc1 (stereo not given) | inactive
C=CC(=O)N1CCN(C(=O)c2cc(-c3cc(Cl)ccc3Cl)c(Cl)cc2OC)CC1 | inactive
O=C(c1ccc(Cl)c([N+](=O)[O-])c1)N1CCN(c2ccccc2F)CC1 | inactive
O=C(c1ccc(F)cc1)C1CCN(CCn2c(=O)nc3n(c2=O)CCCC3)CC1 | inactive
COC(=O)c1cc(Br)cnc1N1CCC(NC2CCCCC2)C(O)C1 (stereo not given) | inactive
CN(c1ccc(NC(=O)Nc2ccccc2)cc1)S(=O)(=O)c1cnn(-c2ccc(F)cc2)c1 | inactive
COC(=O)[C@H](CC1C=NC=N1)NCC12CC3CC(CC(C3)C1)C2 (stereo not given in full) | inactive
CC#CC(=O)Nc1ccc2ncnc(Nc3cccc(Br)c3)c2c1 | inactive
O=C(NCC(O)CO)c1ccncc1Nc1ccc(I)cc1F (stereo not given) | inactive
COc1ccc(NC(=O)N2CCc3c2ccc2ccccc32)cc1N1CCN(C)CC1 | inactive
N#Cc1ccc2[nH]c(O)c(-c3ccc(CN4CCOCC4)cn3)c2c1 | inactive
CC(C)(C(=O)c1cccnc1)c1cccnc1 | inactive
O=S(=O)(Cc1ccccc1)Nc1ccc(-c2ccc3c(cnn3-c3ccc(F)cc3)c2)c(C(F)(F)F)c1 | 12 µM (active)
Cc1onc(-c2ccccc2)c1C(=O)N[C@@H]1C(=O)N2[C@@H]1SC(C)(C)[C@@H]2C(=O)O | inactive
O=C(Nc1ccc(N2CCC(C(=O)N3CCOCC3)CC2)cc1)c1cnc(Oc2ccccc2)nc1 | inactive
FC(F)(F)c1cc(C(F)(F)F)c2ccc3nc(-c4nnco4)cn3c2n1 | inactive
c1cc(-c2cc(C3CCNCC3)[nH]n2)ccn1 | inactive

SMILES | Potency
CCOC(=O)N1CCC(CN(Cc2ccc(Cl)cc2)Cc2ccc([N+](=O)[O-])s2)C1 (stereo not given) | inactive
O=C(O)c1n[nH]c2c1C[C@H]1C[C@@H]21 | inactive
Cc1[nH]c(/C=C2\C(=O)Nc3ccc(F)cc32)c(C)c1C(=O)NC[C@H](O)CN1CCOCC1 | inactive
Cn1nc(-c2ccc(C(F)(F)F)cc2)nc2c(=O)n(C)c(=O)nc1-2 | inactive
O=C(Cc1ccc(-c2ccccc2)cc1)NC1CCC1 | inactive
COc1ccc(C2=N[C@@H](c3ccc(Cl)cc3)[C@@H](c3ccc(Cl)cc3)N2C(=O)N2CCNC(=O)C2)c(OC(C)C)c1 | inactive
O=C(NCc1ccccn1)Nc1nnc(-c2ccco2)o1 | inactive
Nc1c(CC(=O)O)cccc1C(=O)c1ccc(Br)cc1 | inactive
COc1ccc(C(=O)Nc2ncc(-c3ccc(C(=O)O)cc3)s2)cc1 | inactive
C(#Cc1cccc(CN2CCOCC2)c1)CCN1CCCCC1 | inactive
O=C(COc1ccc(Cl)cc1)NC1CCC(NC(=O)COc2ccc(Cl)cc2)CC1 (stereo not given) | inactive
CNC(=O)Nc1ccc(OC)c(NC(=O)NC(=O)c2cc(F)c(F)cc2Cl)c1 | inactive
O=C(Nc1cccc(C(F)(F)F)c1)Nc1ccc(Br)cc1-c1nn[nH]n1 | inactive
CCN(CC)Cc1ccc(C(=O)N(CCc2ccccc2OC)[C@@H]2CCNC2)cc1 | inactive
FC(F)(F)Oc1ccc(-c2ccc3nnc(C(F)(F)F)n3c2)cc1 | inactive
CC(=O)N1CCN(NC(=O)c2ccc(F)cc2)CC1 | inactive
Cc1nc(C#Cc2ccnc(Cl)c2)c(C)n1-c1ccc(F)cc1 | inactive
CCOCc1cc(OC)c(-c2ccc(C[C@H](NC(=O)c3c(F)cccc3F)C(=O)O)cc2)c(OC)c1 | inactive
COc1ccc(C2(CNC(=O)c3ccc(NC(=O)c4ccco4)cc3)CCOCC2)cc1 | inactive
CCNC(=O)/C=C/c1cccc(Br)c1 | inactive

Tested on: not listed separately
Test: Viability qHTS for spleen associated tyrosine kinase inhibitor (SYKi) naive MV4-11 cells (AID 1963823)
Conditions: MV4-11 AML viability, CellTiter-Glo luminescence, 72 h; series mostly up to 45 µM
Method in brief: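 Cells: MV4-11, SYK inhibitor naive, 500 per well. Treatment: library compounds, 72 hr, 37 C, 5% CO2. Read-out: CellTiter-Glo luminescence after 10 min RT.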

SMILES | Potency
N#Cc1cc(F)cc(-c2nc(-c3ccccn3)no2)c1 | inactive
CCCCOC(=O)NC(=O)C1c2ccccc2Oc2ccccc21 | inactive
CCC(C)(C)C1CCc2c(sc(NC(=O)c3ccc(Br)cc3)c2C#N)C1 (stereo not given) | inactive
CC1(C)Oc2ncnc(N)c2N=C1c1ccc(C2CCC(CC(=O)O)CC2)cc1 (stereo not given) | inactive
C=CC(=O)N1CCN(C(=O)c2cc(-c3cc(Cl)ccc3Cl)c(Cl)cc2OC)CC1 | 8.2 µM (active)
O=C(c1ccc(Cl)c([N+](=O)[O-])c1)N1CCN(c2ccccc2F)CC1 | 23.1 µM (active)
O=C(c1ccc(F)cc1)C1CCN(CCn2c(=O)nc3n(c2=O)CCCC3)CC1 | inactive
COC(=O)c1cc(Br)cnc1N1CCC(NC2CCCCC2)C(O)C1 (stereo not given) | inactive
CN(c1ccc(NC(=O)Nc2ccccc2)cc1)S(=O)(=O)c1cnn(-c2ccc(F)cc2)c1 | 16.4 µM (active)
COC(=O)[C@H](CC1C=NC=N1)NCC12CC3CC(CC(C3)C1)C2 (stereo not given in full) | inactive
CC#CC(=O)Nc1ccc2ncnc(Nc3cccc(Br)c3)c2c1 | 1.46 µM (active)
O=C(NCC(O)CO)c1ccncc1Nc1ccc(I)cc1F (stereo not given) | 0.366 µM (active)
COc1ccc(NC(=O)N2CCc3c2ccc2ccccc32)cc1N1CCN(C)CC1 | 9.2 µM (active)
N#Cc1ccc2[nH]c(O)c(-c3ccc(CN4CCOCC4)cn3)c2c1 | inactive
CC(C)(C(=O)c1cccnc1)c1cccnc1 | inactive
O=S(=O)(Cc1ccccc1)Nc1ccc(-c2ccc3c(cnn3-c3ccc(F)cc3)c2)c(C(F)(F)F)c1 | 16.4 µM (active)
Cc1onc(-c2ccccc2)c1C(=O)N[C@@H]1C(=O)N2[C@@H]1SC(C)(C)[C@@H]2C(=O)O | inactive
O=C(Nc1ccc(N2CCC(C(=O)N3CCOCC3)CC2)cc1)c1cnc(Oc2ccccc2)nc1 | inactive
FC(F)(F)c1cc(C(F)(F)F)c2ccc3nc(-c4nnco4)cn3c2n1 | inactive
c1cc(-c2cc(C3CCNCC3)[nH]n2)ccn1 | inactive

SMILES | Potency
CCOC(=O)N1CCC(CN(Cc2ccc(Cl)cc2)Cc2ccc([N+](=O)[O-])s2)C1 (stereo not given) | 10.3 µM (active)
O=C(O)c1n[nH]c2c1C[C@H]1C[C@@H]21 | inactive
Cc1[nH]c(/C=C2\C(=O)Nc3ccc(F)cc32)c(C)c1C(=O)NC[C@H](O)CN1CCOCC1 | 13 nM (active) and 26.3 nM (active)
Cn1nc(-c2ccc(C(F)(F)F)cc2)nc2c(=O)n(C)c(=O)nc1-2 | 3.66 µM (active)
O=C(Cc1ccc(-c2ccccc2)cc1)NC1CCC1 | inactive
COc1ccc(C2=N[C@@H](c3ccc(Cl)cc3)[C@@H](c3ccc(Cl)cc3)N2C(=O)N2CCNC(=O)C2)c(OC(C)C)c1 | 20.6 µM (active)
O=C(NCc1ccccn1)Nc1nnc(-c2ccco2)o1 | inactive
Nc1c(CC(=O)O)cccc1C(=O)c1ccc(Br)cc1 | inactive
COc1ccc(C(=O)Nc2ncc(-c3ccc(C(=O)O)cc3)s2)cc1 | 0.461 µM (active)
C(#Cc1cccc(CN2CCOCC2)c1)CCN1CCCCC1 | inactive
O=C(COc1ccc(Cl)cc1)NC1CCC(NC(=O)COc2ccc(Cl)cc2)CC1 (stereo not given) | inactive
CNC(=O)Nc1ccc(OC)c(NC(=O)NC(=O)c2cc(F)c(F)cc2Cl)c1 | inactive
O=C(Nc1cccc(C(F)(F)F)c1)Nc1ccc(Br)cc1-c1nn[nH]n1 | inactive
CCN(CC)Cc1ccc(C(=O)N(CCc2ccccc2OC)[C@@H]2CCNC2)cc1 | 3.17 µM (active)
FC(F)(F)Oc1ccc(-c2ccc3nnc(C(F)(F)F)n3c2)cc1 | inactive
CC(=O)N1CCN(NC(=O)c2ccc(F)cc2)CC1 | inactive
Cc1nc(C#Cc2ccnc(Cl)c2)c(C)n1-c1ccc(F)cc1 | 8.2 µM (active)
CCOCc1cc(OC)c(-c2ccc(C[C@H](NC(=O)c3c(F)cccc3F)C(=O)O)cc2)c(OC)c1 | inactive
COc1ccc(C2(CNC(=O)c3ccc(NC(=O)c4ccco4)cc3)CCOCC2)cc1 | inactive
CCNC(=O)/C=C/c1cccc(Br)c1 | inactive
